Assay outcomes (PubChem BioAssay)
APOBEC3A inh = human APOBEC3A DNA deaminase inhibition; P31941; recombinant A3A, FAM/TAMRA ssDNA deamination fluorescence; inhibition, % at 20 µM; 330,000 compounds, 0.41% hits; AID 493011;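 active = at least 40% inhibition at 20 µM here, with at most 30% in a related deaminase screen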;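 note: plate controls were A3A with DMSO for no effect and wells lacking A3A enzyme for full effect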
ALR H2O2 inh = inhibitors of human sulfhydryl oxidase ALR; AID 485317; P55789; 290,000 compounds, 3.8% hits; purified ALR, DTT oxidation, H2O2 HRP-luminol luminescence; inhibition, % (concentration not given with the values);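 active = mean replicate inhibition above about 79%, with every replicate also reaching it, limit read from the data; inconclusive = only one of the two criteria met; inactive = mean below limit and not every replicate reaching it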
PHOSPHO1 inh = PHOSPHO1 (human) inhibition; Q8TCT1; 290,000 compounds, 1.1% hits; inhibition, % at 13.3 µM; recombinant PHOSPHO1, absorbance phosphatase assay; in the data active = inhibition above about 60%
Target sequence (Q8TCT1 whole entry, looked up): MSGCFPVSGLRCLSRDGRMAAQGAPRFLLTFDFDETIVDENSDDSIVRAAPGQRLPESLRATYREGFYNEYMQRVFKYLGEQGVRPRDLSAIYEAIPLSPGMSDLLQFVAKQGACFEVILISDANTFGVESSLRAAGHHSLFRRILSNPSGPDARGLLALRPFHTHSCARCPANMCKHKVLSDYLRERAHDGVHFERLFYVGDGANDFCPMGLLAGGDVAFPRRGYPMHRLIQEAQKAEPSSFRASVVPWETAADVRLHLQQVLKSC
rCAG binder = r(CAG) repeat RNA binding. inhibition, % at 3 µM. 370,000 compounds, 1.3% hits. TO-PRO-1 dye displacement fluorescence. AID 651821;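 active = inhibition above the plate cutoff, the mean of all test compounds on that plate plus 3 SD, cut at about 35% in these data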;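 note: 0% = DMSO alone and 100% = 100 µM mitoxantrone as full dye displacement; higher means more dye released from RNA so lower well fluorescence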
APOBEC3G inh = blocks human APOBEC3G single-stranded DNA deamination; inhibition, % at 20 µM; AID 493012; 330,000 compounds, 0.28% hits; recombinant A3G, ssDNA deamination FAM/TAMRA fluorescence;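 active = inhibition of at least 40% at 20 µM, with no more than 30% in the related APOBEC3A deaminase screen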;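 note: plate controls were DMSO wells with A3G for no effect and wells lacking A3G enzyme for full effect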
aDG glyco up = increases alpha dystroglycan glycosylation | activation, % at 10 µM | Pro5-aDG cells, alpha-DG glycosylation AlphaScreen (IIH6); 0% Pro5, 100% B10-LARGE cell signal | AID 624168 | 360,000 compounds, 0.22% hits;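 active = activation of at least 8% versus controls, or a plate z-score of at least 8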;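 note: Pro5 are CHO cells carrying HIG-tagged alpha-DG that lacks glycosylation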
Active calls of the source: *; ? = inconclusive; . = no result shown. Sampled rows, rich in hits. Any-hit rate of the full collection: about 5.4%.

SMILES	APOBEC3A inh	ALR H2O2 inh	PHOSPHO1 inh	rCAG binder	APOBEC3G inh	aDG glyco up
COc1ccc(NC(=O)c2cc3ccccc3o2)cc1OC	-2	-5	.	-4	-10	0
O=C(CNS(=O)(=O)c1ccc(Cl)cc1)NC1CCCCC1	-4	5	.	0	-8	0
CC(=O)Nc1ccc(C2CC(c3ccc(Cl)cc3)=NN2c2ccccc2)cc1 (configuration not stated)	-4	-1	31	12	-12	1
CCN(CC)c1ccc(NC(=O)C2=CCN(S(=O)(=O)c3ccc(F)cc3)CC2)c(C)c1	-5	87*	-1	2	-3	0
Cc1nc2cc3nc(C)sc3cc2s1	0	-24	68*	2	14	0
COc1ccc(Oc2c(-c3ccc(O)cc3O)n[nH]c2C)cc1	-1	90*	-8	1	0	0
CN1CCN(C(=O)Nc2ccccc2)CC1	0	-2	63*	-1	-15	0
O=C(C1CC1)C1(C(=O)N2CCOCC2)CC(c2ccccn2)=NO1 (configuration not stated)	.	.	.	1	.	.
COc1ccccc1Cc1c(C2CCCCC2)nc2ccc(Br)cn12	.	.	.	8	.	0
Cc1cc(C(=O)CSc2nnc(-c3ccncc3)n2-c2ccccc2)c(C)n1C	-2	17	77*	2	-7	0
CC(=O)c1ccc(OC(=O)CCc2nc3ccccc3s2)cc1	1	93*	2	3	-2	0
O=C(CNC(=O)c1ccco1)OCC(=O)c1ccc([N+](=O)[O-])cc1	-5	99*	28	3	-1	0
CC1CC(C)CN(CCCNC(=O)c2ccc(CNS(=O)(=O)c3ccc(F)cc3)cc2)C1 (configuration not stated)	0	-14	75*	-5	1	0
Cc1c(C)n(C(=O)CSc2nccn2C)c2ccccc12	-3	5	61*	4	-5	1
O=C(O)c1ccc2[nH]c3c(c2c1)CCCC3	-7	16	20	-1	-8	0
Cc1ccc(CN2CCCCC(NC(=O)Nc3cccc(F)c3)C2=O)cc1 (configuration not stated)	.	.	.	5	.	.
Cc1cccc(NC(=S)NNC(=O)c2nn(C)cc2Cl)c1	-3	89*	-49	2	-4	0
CCN(CC)c1ccc(/C=N/NC(=O)C2CC2)cc1	4	100*	43	-4	8	0
Cn1nccc1C(=O)N1CCCC(Nc2ccc(F)cc2)C1 (configuration not stated)	-4	72	40	-1	-3	0
COC1=C/C(=C/c2c(N)n3nc(CC(=O)N4CCCCC4)sc3nc2=O)C=CC1=O	-5	100*	22	.	-3	1
Cc1cc(-n2c(C)cc(C(=O)CSc3ncnc4ccccc34)c2C)no1	-2	98*	84*	1	-4	4
Cc1ccc(-c2csc(/C(C#N)=C(\O)CN3CCN(C(=O)c4ccco4)CC3)n2)cc1	-3	99*	-31	62*	-8	0
O=C(Nc1ccc(OC(F)(F)F)cc1)Nc1c(-c2ccccc2)nc2ncccn12	.	.	.	9	.	.
COCCSc1ccccc1C(=O)Nc1cc([N+](=O)[O-])ccc1OC	-1	.	13	-1	-3	0
CCCC(=O)N1c2ccccc2C(=C2SC(C(=O)OC)=C(C(=O)OC)S2)C(=S)C1(C)C	1	-3	-21	5	-1	-1
Cc1nnc(SCc2cccc([N+](=O)[O-])c2)[nH]c1=O	-1	99*	3	0	-2	0
Cc1cccc(C)c1NC(=O)CSCC(=O)c1ccc(O)c(O)c1	-2	99*	36	10	-5	0
Cc1ccc(C)c(SCC(=O)Nc2cccnc2Cl)c1	3	-14	-18	0	-3	0
O=C1CNC(=S)N1c1nc2ccccc2s1	4	95*	13	6	0	0
COc1cc(-n2c(C)nc3cc(C(=O)N4CCCC4)ccc32)cc(OC)c1OC	.	.	.	1	.	.
